Measured values as given in PubChem BioAssay AID624167 (Sanford-Burnham Center for Chemical Genomics, 2012).

Assay: Peg3 promoter luciferase inhibitors, potency, dose response, cell-based, HeLa, CREF/GAPDH counter-screen panel (AID 624167)
Conditions: CREF/GAPDH counter-screens; run 1, dose range 1, at 100 µM (top of the series)

Question: For `O=[N+]([O-])c1nn(-c2ccc3c(c2)OCCO3)n(O)c1=Nc1ccc(Cl)cc1`, which inhibition is on record?
Answer: The inhibition was 78.7%.

Question: Which inhibition does the source give for `O=C(/C=C/c1ccc(Cl)c([N+](=O)[O-])c1)c1ccc(O)cc1` here?
Answer: Its inhibition is 100%.

Question: For `CCCCC(=O)NC(c1ccc(OC)cc1)c1ccc2cccnc2c1O` (stereo not drawn), which inhibition is on record?
Answer: Its inhibition is 21.2%.

Question: With `CN1C/C(=C/c2ccccc2[N+](=O)[O-])C(=O)/C(=C\c2ccccc2[N+](=O)[O-])C1` as the compound, how does the inhibition read?
Answer: The inhibition was 50.1%.

Question: With `CCCC(=O)NC(c1ccccc1)c1ccc2cccnc2c1O` (stereo not drawn) as the compound, how does the inhibition read?
Answer: Its inhibition is 26.9%.

Question: With `O=C(N/N=C/c1sc(N2CCOCC2)nc1-c1ccccc1)c1cccc(S(=O)(=O)N2CCCC2)c1` as the compound, how does the inhibition read?
Answer: Its inhibition is 52%.

Question: Which inhibition does the source give for `CC(=O)c1ccc(-c2cnc3c(NC=O)cc(-c4ccccc4Oc4ccccc4)cn23)cc1` here?
Answer: The inhibition was 39.3%.

Question: With `C=C1CC2(OC1=O)c1ccccc1CCc1ccccc12` as the compound, how does the inhibition read?
Answer: Its inhibition is 100%.

Question: Which inhibition does the source give for `CCc1ccc(/C=C2\SC(=S)N(CCCC(=O)Nc3ccccn3)C2=O)cc1` here?
Answer: The inhibition was 78.8%.

Question: Which inhibition does the source give for `CN(C(=O)COC(=O)/C=C/c1cccc([N+](=O)[O-])c1)C1CCS(=O)(=O)C1` (stereo not drawn) here?
Answer: Its inhibition is 26%.

Question: Which inhibition does the source give for `O=c1cnnc(N/N=C/c2ccccn2)[nH]1` here?
Answer: The inhibition was 3.68%.

Question: Which inhibition does the source give for `CCC(=O)NC(c1ccc(C)cc1)c1ccc2cccnc2c1O` (stereo not drawn) here?
Answer: Its inhibition is 36.2%.

Question: Which inhibition does the source give for `COC1CC(C)C(OC)c2cc(O)cc(c2O)NC(=O)C(C)=CC=CC(C)C(OC(N)=O)C(C)=CC(C)C1OC` (stereo not drawn) here?
Answer: Its inhibition is 87.1%.

Question: Which inhibition does the source give for `C(=N\Nc1ccc2ccccc2n1)/c1ccc2c(c1)OCCO2` here?
Answer: The inhibition was 99.5%.

Question: For `COc1cccc(OC)c1C(=O)Nc1cc(C)nn1-c1nc2ccccc2[nH]1`, which inhibition is on record?
Answer: Its inhibition is 50.8%.

Question: With `O=C(Nc1ccccc1)c1nc[nH]c1C(=O)NCCCCCCNC(=O)c1[nH]cnc1C(=O)Nc1ccccc1` as the compound, how does the inhibition read?
Answer: The inhibition was -2.1%.

Question: For `CCCCCCCn1c(=N)n(CC(=O)c2ccco2)c2ccccc21`, which inhibition is on record?
Answer: The inhibition was 92.5%.

Question: With `CN1OC[C@@H]2CN(S(=O)(=O)c3cccc(C(F)(F)F)c3)[C@H](c3ccc(-c4cc5ccccc5o4)cc3)C[C@@H]21` as the compound, how does the inhibition read?
Answer: The inhibition was 70.1%.

Question: With `Nc1nonc1-n1nnc(C(=O)N/N=C/c2cc(Br)ccc2O)c1CNc1ccccc1` as the compound, how does the inhibition read?
Answer: Its inhibition is 70.2%.

Question: Which inhibition does the source give for `CCC(c1ccc(O)c(O)c1)C(CC)c1ccc(O)c(O)c1` (stereo not drawn) here?
Answer: The inhibition was 99%.

Question: With `COc1ccc(/C=C2/CCCC(CN(C)C)C2=O)cc1` (stereo not drawn) as the compound, how does the inhibition read?
Answer: The inhibition was 80%.

Question: With `COc1ccc(-n2cc(-c3ccccc3)c3c(N4CCOCC4)ncnc32)cc1` as the compound, how does the inhibition read?
Answer: Its inhibition is 87.7%.

Question: With `Cc1ccsc1/C=N/Nc1cccc(C(=O)O)c1` as the compound, how does the inhibition read?
Answer: Its inhibition is 95.8%.

Question: For `CCCCCCN1C=C/C(=C\C=C(C#N)C#N)c2ccccc21`, which inhibition is on record?
Answer: The inhibition was 50.3%.

Question: For `CCc1ccc(/C=C2\SC(=S)N(CCCC(=O)Nc3cc(C)on3)C2=O)cc1`, which inhibition is on record?
Answer: Its inhibition is 75.9%.

Question: For `COc1ccc(NC(=O)c2cc(-c3ccccn3)nc3ccccc23)cc1S(=O)(=O)N(C)C`, which inhibition is on record?
Answer: Its inhibition is 48.4%.

Question: Which inhibition does the source give for `Cc1ccc(C)c(S(=O)(=O)N2CCN(c3ncnc4sccc34)CC2)c1` here?
Answer: The inhibition was 62.6%.

Question: Which inhibition does the source give for `O=C(COc1ccc2c(c1)CCC2)Nc1ccccn1` here?
Answer: The inhibition was 95.2%.

Question: For `CN(C)c1ccc(C=c2c3ccccc3n3c2cc(-c2ccccc2)[n+]3C)cc1`, which inhibition is on record?
Answer: The inhibition was 99.9%.

Question: For `CS(=O)(=O)c1ccc(-c2sc3ccccc3c2C#CCCO)cc1`, which inhibition is on record?
Answer: Its inhibition is 90.1%.

Question: Which inhibition does the source give for `COCCCNC(=O)c1ccc(Cn2c(=O)c3ccccc3n(Cc3ccccc3C#N)c2=O)cc1` here?
Answer: Its inhibition is 32.3%.

Question: Which inhibition does the source give for `Cc1ccc(NC(=S)NC(=O)c2ccc(F)cc2)cc1S(=O)(=O)Nc1ccccc1Cl` here?
Answer: Its inhibition is 70.9%.

Question: With `CCc1ccc(/C=C2\SC(=S)N(CCCC(=O)NC3=NCCS3)C2=O)cc1` as the compound, how does the inhibition read?
Answer: Its inhibition is 79.8%.
